# Measurements taken from PubChem BioAssay AID720650 (Broad Institute, 2013).
# A number with no mark means an inactive call. Activity calls are given as the source filed them. How the calls were made is not given here.
# Experiment: Biochemical counterscreen for C difficile toxins, absence of UDPG, inhibitor dose response (AID 720650)
# Details: series mostly up to 19.5 µM; activity change, negative = inhibition: at the top concentration
Structure (SMILES),"activity change, negative = inhibition",AC50
CCOc1ccc2ccccc2c1/C=N/NC(=O)c1ccncc1,-22.3%,–
COc1cc2c(cc1N)-c1ccc(N)cc1C2=O,–,1.18 µM (active)
O=C(OCC(=O)N1CCCCC1)c1ccccc1SCC(=O)N1CCCCC1,-4.44%,–
COc1cc(/C=C(/NC(=O)c2ccccc2)C(=O)Nc2ccc(O)cc2)c([N+](=O)[O-])cc1OC,–,13.9 µM (active)
O=C(N/N=C/c1ccccn1)c1ccc([N+](=O)[O-])cc1Cl,-1.86%,–
CC(=O)Nc1ccc(NC(=O)Cc2ccc(S(=O)(=O)N3CCCCC3)cc2)cc1,-7.17%,–
O=C(CNC(=O)c1ccccc1Br)N/N=C/c1ccc(O)cc1,–,15.7 µM (active)
COc1ccc(C(=O)Nc2c(-c3cccs3)c(=O)c3ccccc3n2C)cc1,-20.1%,–
Cc1cc(C=C2C(=O)c3ccccc3C2=O)c(C)n1-c1ccc(C(=O)O)cc1,–,12 µM (active)
O=c1c2ccccc2oc2ccc(NCCCN3CCOCC3)cc12,-10.6%,–
NS(=O)(=O)c1ccc(NC(=S)NCc2ccc3c(c2)OCO3)cc1,–,> 39 µM
C/C(=N\OCC(=O)Nc1nc2ccccc2s1)c1ccccc1,8.02%,–
COc1cc(NC(=O)CSc2nc3[nH]ncc3c(=O)n2-c2ccccc2C)cc(OC)c1OC,-9.91%,–
CCCNC(=O)C1(C)CCCN(C(=O)c2ccccc2OC(F)(F)F)C1 (centres undefined),-5.78%,–
COc1ccc(C(O)(C(C)C)C(CN2CCOCC2)c2ccccc2)cc1 (centres undefined),-13.9%,–
COc1cc2nncc(SC)c2cc1OC,-3.57%,–
COC(=O)Cc1ccc(NC(=S)NCc2ccco2)cc1,-4.67%,–
CC1C(=O)NN=C1c1ccc([N+](=O)[O-])cc1 (centres undefined),2.17%,–
FC(F)(F)c1cc(Cl)c2nc(-c3ccccc3)c(Cc3ccsc3)n2c1,-3.45%,–
CCC(=O)Nc1ccc2c(c1)OC[C@@H](C)N(C(=O)NC(C)C)C[C@@H](C)[C@@H](OC)CN(C)C2=O,0.233%,–

Structure (SMILES),"activity change, negative = inhibition",AC50
COc1ccc(-c2ccc3c(c2)[C@@H]2[C@@H](CCN2C(=O)C2CC2)[C@H](CO)N3C)cc1,–,14.8 µM (active)
Cc1ccc(NC(=O)OC(C)N2CCCCC2)cc1NC(=O)OC(C)N1CCCCC1 (centres undefined),9.91%,–
CCOc1ccc(S(=O)(=O)NCc2ccccc2Cl)cc1C(N)=O,–,> 39 µM
N=C(N)c1ccc(N=Nc2c(O)ccc3c2[nH]c2ccccc23)cc1,-3.4%,–
Cc1onc(-c2ccccc2Cl)c1C(=O)Nc1cnn(Cc2ccccc2)c1,-8.22%,–
COc1ccc(-c2nc(N)ncc2-c2ccccc2OC)c(O)c1,-17.4%,–
Cc1cscc1-c1nc(NCC2CC2)nc2ccsc12,7.56%,–
Cc1ccc(S(=O)(=O)N2CCCC2C(=O)Nc2ccc(O)cc2)cc1 (centres undefined),–,16.6 µM (active)
COc1ccc(C(=O)OCC(=O)Nc2ccc3[nH]c(=O)[nH]c3c2)c(OC)c1OC,-9.79%,–
COc1ccc(-c2ccc(OC(=O)NC3CCS(=O)(=O)C3)cc2)cc1 (centres undefined),–,12.6 µM (active)
Cc1ccc2ccc[n+](Cc3ccccc3)c2c1,-7.71%,–
O=C(CCNC(=O)c1ccccc1Cl)N/N=C\c1ccc(O)cc1,–,15.8 µM (active)
CSc1ccccc1NC(=O)C1=CC(c2ccc(C)cc2)=NS(=O)(=O)N1C,-9.44%,–
O=C(NCc1ccccc1)[C@@H]1CCCN1C(=O)[C@@H]1CCCN1C(=O)c1cccs1,-1.67%,–
O=C(COc1ccccc1)Nc1ccc(S(=O)(=O)Nc2ncccn2)cc1,-3.22%,–
COc1cc(/C=N/NC(=O)c2c(C)nc3ccc(Cl)cn23)cc(OC)c1OC,-0.562%,–
CNC(=O)C[C@H]1CC[C@@H]2[C@@H](COc3ccc(NC(=O)c4cccc(OC)c4)cc3C(=O)N2C)O1,-18.7%,–
Oc1ccc(/C=N/N2CCN(c3ccccn3)CC2)cc1,–,15 µM (active)
NC(=O)c1ccc2c(=O)c(O)c(-c3cc(Cl)c(N)c(Cl)c3)[nH]c2c1,-2.89%,–
